Source: the supplement of paper PMC3334620
Over roughly 33,000 sequences, “E-score (-0.5 to 0.5)” has its median near -0.016; the highest 2% begin near 0.32. The full list was thinned out, with the highest values kept by preference.

Target: T1, Stp1 (UniProt B3LFK1)
T1 sequence: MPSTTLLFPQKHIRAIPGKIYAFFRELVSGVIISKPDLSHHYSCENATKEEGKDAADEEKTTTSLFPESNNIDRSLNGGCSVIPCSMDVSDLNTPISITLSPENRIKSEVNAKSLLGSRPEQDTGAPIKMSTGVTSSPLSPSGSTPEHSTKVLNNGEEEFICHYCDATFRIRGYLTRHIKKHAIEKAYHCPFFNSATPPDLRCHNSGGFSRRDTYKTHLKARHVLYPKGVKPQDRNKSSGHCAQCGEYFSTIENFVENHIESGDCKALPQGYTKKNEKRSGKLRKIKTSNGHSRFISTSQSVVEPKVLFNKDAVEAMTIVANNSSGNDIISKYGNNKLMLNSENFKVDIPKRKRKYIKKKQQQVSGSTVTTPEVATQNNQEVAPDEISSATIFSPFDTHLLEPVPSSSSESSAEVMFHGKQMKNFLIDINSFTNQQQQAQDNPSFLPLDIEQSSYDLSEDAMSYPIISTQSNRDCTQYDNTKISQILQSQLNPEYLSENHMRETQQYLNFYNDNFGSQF
Assay: PBM E-score (8-mer binding enrichment) (E-score (-0.5 to 0.5)); higher = stronger / more preferred TF binding
Settings: protein concentration: 200 nM; construct: GST-full length
Method in brief: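 GST-tagged yeast TFs (full-length or DNA-binding domain) were made by PURExpress in vitro transcription/translation and applied at about 100-200 nM to universal all-10-mer Agilent arrays. The arrays were made double-stranded by primer extension, on fresh or once-stripped slides. Bound protein was detected with fluorescent anti-GST, and scans were normalised with masliner. Each ungapped eight-base word, pooled with its reverse complement, received an E-score (modified Wilcoxon-Mann-Whitney statistic) from the Universal PBM Analysis Suite.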

Sequence | PBM E-score
CTACGGCA | 0.473
CCCGCGCC | 0.297
AGACGTCT | -0.219
AAAAACGA | 0.128
ACCGCCCC | -0.144
ACGCCTCT | 0.0123
GCCGCGGC | 0.474
AAAGCGGA | 0.0227
AAATGCAA | 0.0071
AACGGCAG | 0.384
GAGTGCGA | -0.046
ATCGAGTG | 0.141
ACAGAGAA | -0.0516
AGCCGTGA | 0.343
AAATGTCC | -0.229
GCCTCTCC | 0.0401
CCGGCTCG | -0.0179
CAAGCCCG | -0.0901
GGAGTGAA | -0.0852
CCGCCGCC | 0.194
GAAGCATA | -0.00057
ACCGCCGA | 0.0744

Sequence | PBM E-score
CCGGCGAC | -0.167
CAAGACGG | -0.0357
TACTGTAA | 0.021
AGGCATTA | 0.228
ACATGCCT | 0.066
AATCCGCG | 0.111
ACCGCGGC | 0.384
ATTACGGC | 0.341
GCGGCAAA | 0.383
CCGAACGG | 0.334
CCGGCTAC | 0.0509
CCCTATTC | -0.0984
CCCCAGTC | -0.324
CGCCGTGA | 0.376
CAGGCGTC | -0.00022
CTTGGCAA | -0.119
CGAGCCCA | -0.215
CCGGCGTC | 0.0446
CCCGCACG | 0.222
GGACTGCA | -0.229
AACCGCCG | 0.324
CAAGAGTC | -0.177

Sequence | PBM E-score
TAATTTCA | 0.242
AGCATTAA | -0.0764
CCAAACTA | -0.0843
AGGGCGTG | -0.0356
ACGGCAGA | 0.367
GACGCGGA | 0.136
ATTGAGGA | -0.0544
GCGCCCAA | 0.119
ACCGCCAT | 0.0869
AGGCACCC | -0.00944
AGCGGAAA | 0.0606
ACAAGTGC | -0.127
ATGAAGAC | 0.0861
AGACGGCT | 0.343
CGCCGCCA | 0.154
CGGCAGCA | 0.333
AATGCGGT | -0.0107
AATAGACC | -0.159
ACGCGGCG | 0.488
AATCGCTC | -0.292
GGGCGCCA | 0.309
ATATGCCG | 0.347

Sequence | PBM E-score
CGGGCATA | -0.155
AAATGCCT | 0.285
CCCCCTGC | -0.346
ACCGTTCC | 0.15
CACACTCA | 0.0928
CGGCTTCA | 0.368
AGGCTCTC | -0.137
CTGGAAAG | -0.15
ACCGCGGT | -0.3
AGCCTCGG | -0.0283
AAGCGCGG | 0.171
ATACCGTA | 0.133
CGTGCCCA | 0.235
GAGCCGGA | 0.0514
CCTAGCTC | -0.268
AGAACGGA | 0.102
CACCTGCC | 0.055
CCAACTGA | -0.167
ACAAACGA | 0.129
CGCGAGGC | 0.421
